The values below come from PubChem BioAssay (Tox21).

“And” between values parts separate entries of the source, which are not always exact repeats. Equal values may be shown once. Results filed as inconclusive are left out. The source holds several records for some structures; these can differ, active in one and inactive in another. The source made the active and inactive calls. Unless noted, calls come from the whole dose curve; as a rule, active = well fitted curve in the direction sought with a large enough effect in the repeat runs; inconclusive = weak or mixed curves; inactive = no such curve, though single readings can be large; an effect the other way counts as inactive or inconclusive.

Test [1] concerns the target Progesterone receptor (Homo sapiens) (UniProt P06401). In words: qHTS assay to identify small molecule antagonists of the progesterone receptor (PR) signaling pathway (AID 1346795; active = well fitted inhibition curve with a large enough effect in the signal ratio in the repeat runs, not every such curve was filed as active; the % refers to the signal ratio; note: potency is the fitted concentration of half-maximal effect). In a few lines:
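Antagonist mode with agonist R5020 at 1 nM final and 16 hr incubation at 37C. Reporter was beta-lactamase driven by UAS in HEK293T (PR-UAS-bla), 2% charcoal-stripped serum; signal from LiveBLAzer FRET substrate, 2 hr at room temperature.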
Background: qHTS replaces the single test concentration by a dilution series.

Test [2] can be described thus: qHTS assay to identify small molecule antagonists of the progesterone receptor (PR) signaling pathway - cell viability counter screen (AID 1346798). Note: series mostly up to about 92 µM; nearly all actives have a fitted effect of over 50% in size. In a few lines: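 Cytotoxicity read as CellTiter-Glo luminescence (30 min, room temperature) in the same wells as the beta-lactamase readout. HEK293T PR-UAS-bla cells in charcoal-stripped 2% FBS received compound and R5020, then 16 h at 37C, 5% CO2.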

Test [3] in a line: qHTS assay to identify small molecule agonists of the progesterone receptor (PR) signaling pathway - cell viability counter screen (AID 1346799; calls by dose curve; note: nearly all actives have a fitted effect of over 45% in size). In a few lines: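 Cytotoxicity measured by CellTiter-Glo luminescence (30 min, RT) in the same wells as the PR beta-lactamase agonist read. Those HEK293T cells had 16 h compound treatment at 37 C in 2% charcoal-stripped FBS medium.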

Test [4] can be described thus: qHTS assay to identify small molecule agonists of the TGF-beta/Smad signaling pathway - cell viability counter screen (AID 1346829). Note: top concentration of the series differs between compounds; nearly all actives have a fitted effect of over 45% in size. Put shortly: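 After overnight seating at 37 C and 5% CO2, reporter cells got compounds for 5 hr and FRET substrate for 2 hr; cell viability then came from CellTiter-Glo luminescence.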
Test [5] in a line: qHTS assay to identify small molecule agonists of the TGF-beta/Smad signaling pathway (AID 1346859; active = well fitted activation curve with a large enough effect in the signal ratio in the repeat runs, not every such curve was filed as active; the % refers to the signal ratio; note: series mostly up to about 77 µM). Put shortly:
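Fluorescence (ex 405 nm; em 460 and 530 nm) was read 2 h after LiveBLAzer FRET substrate at RT. The preceding compound treatment of overnight-plated SBE-bla HEK293T cells lasted 5 h at 37 C.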

Test [6] is described as follows: Human pregnane X receptor (PXR) small molecule agonists, qHTS cell viability counter screen (AID 1346977). Note: nearly all actives have a fitted effect of over 50% in size. Put shortly:
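Same-well viability read: CellTiter-Fluor added after 23 hr compound exposure, fluorescence measured 1 hr later. Cells were PXR-Luc HepG2 seeded at 2,000/well in 5% charcoal-stripped FBS medium, rested 5 hr before dosing at 37 C.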

Test [7] in a line: Caspase-3/7 induction in HepG2 cells by small molecules, qHTS assay (AID 1346978). Note: nearly all actives have a fitted effect of over 15% in size. Put shortly: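 Wild-type HepG2 cells (2,000/well) were settled 5 h at 37 C, 5% CO2, then exposed to compounds in DMSO for 17 h. Caspase-3/7 activity was read by luminescence 30 min after adding Caspase-Glo 3/7 reagent at room temperature.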
Test [8] is described as follows: Caspase-3/7 induction in CHO-K1 cells by small molecules, qHTS cell viability counter screen (AID 1346979). Note: nearly all actives have a fitted effect of over 35% in size. Note: potency is the fitted concentration of half-maximal effect. Put shortly:
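Cytotoxicity counter screen: CellTiter-Fluor added to compound-treated wild-type CHO-K1 cells at 16 h (37C, 5% CO2), fluorescence measured 1 h later; same wells as caspase-3/7 measurement.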

Test [9] can be described thus: Caspase-3/7 induction in CHO-K1 cells by small molecules, qHTS assay (AID 1346980). Note: nearly all actives have a fitted effect of over 15% in size. Put shortly: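 Wild-type cells were seeded at 1,500 per well and settled 5 hr at 37 C, 5% CO2, then exposed to DMSO-dissolved compounds for 17 hr. Caspase-Glo 3/7 reagent was added, and luminescence was read after 30min at room temperature.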
Test [10] can be described thus: Caspase-3/7 induction in HepG2 cells by small molecules, qHTS cell viability counter screen (AID 1346981). Note: nearly all actives have a fitted effect of over 30% in size. Note: potency is the fitted concentration of half-maximal effect. In a few lines:
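After a 5-hr attachment period at 37 C and 5% CO2, wild-type HepG2 cells received compounds in DMSO. Sixteen hours later CellTiter-Fluor was dispensed and the fluorescent signal quantified after a further hour.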

The target of test [11] is Nuclear receptor subfamily 1 group I member 2 (Homo sapiens) (UniProt O75469). In words: Human pregnane X receptor (PXR) small molecule agonists, qHTS assay (AID 1346982). Note: nearly all actives have a fitted effect of over 35% in size. Note: potency is the fitted concentration of half-maximal effect. In a few lines: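 Tox21 qHTS; PXR-Luc HepG2; compounds pinned from DMSO; 24 hr, 37 C; ONE-Glo luciferase detection, 30 min room temperature.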
Test [12] deals with Cytochrome P450 2D6 (Homo sapiens) (UniProt P10635). Nature of the test: Cytochrome P450 Family 2 Subfamily D Member 6 (CYP2D6) small molecule antagonists: luciferase reporter qHTS assay (AID 1671196). Note: nearly all actives have a fitted effect of over 50% in size. Note: potency is the fitted concentration of half-maximal effect. Put shortly:
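Room-temperature luminescent CYP2D6 activity assay: compound preincubated 10 min with enzyme–substrate mix, NADPH-initiated reaction 1 h, detection reagent 20 min before reading.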
Background: Reporter assays use an easily measured gene product as a stand-in for the process of interest.

Test [13] has as its target Cytochrome P450 2C19 (Homo sapiens) (UniProt P33261). In words: Cytochrome P450 Family 2 Subfamily C Member 19 (CYP2C19) small molecule antagonists: luciferase reporter qHTS assay (AID 1671197). Note: nearly all actives have a fitted effect of over 65% in size. Note: potency is the fitted concentration of half-maximal effect. In a few lines:
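Inhibition of CYP2C19 was scored from loss of luminescence in a P450-Glo proluciferin substrate assay, NADPH-started and run 1 h at 37C, with ketoconazole as positive control.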

For test [14], the target named is Cytochrome P450 2C9 (Homo sapiens) (UniProt P11712). In words: Cytochrome P450 Family 2 Subfamily C Member 9 (CYP2C9) small molecule antagonists: luciferase reporter qHTS assay (AID 1671198). Note: nearly all actives have a fitted effect of over 50% in size. Note: potency is the fitted concentration of half-maximal effect. Put shortly:
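CYP2C9 activity was measured with a P450-Glo proluciferin substrate. Enzyme–substrate mix was held with compound for 10 min at room temperature, then NADPH regeneration solution was added for 1 h at 37C. Luciferin product was read as luminescence.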

Test [15] addresses Thyrotropin-releasing hormone receptor (Homo sapiens) (UniProt P34981). Nature of the test: qHTS assay to identify small molecule antagonists of the thyrotropin-releasing hormone receptor (TRHR) signaling pathway (AID 1346877; active = well fitted inhibition curve with a large enough effect in the repeat runs, not every such curve was filed as active; note: series mostly up to about 51 µM). Put shortly:
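Calcium signal in dye-loaded TRHR/HEK293 cells; compounds added 5 min before TRH (1 nM final); fluorescence monitored 3 min at 1 s steps.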

The target is the same in test [16]. Nature of the test: qHTS assay to identify small molecule agonists of the thyrotropin-releasing hormone receptor (TRHR) signaling pathway (AID 1346891; calls by dose curve; note: series mostly up to about 58 µM). Put shortly: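 Agonist-mode intracellular calcium readout: kinetic fluorescence over 3 min at 1 s intervals after compound addition to TRHR-HEK293 cells (18 h seeded, 2 h dye-loaded at 37 C). Fifteen concentrations, triplicates.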

Test [17] in a line: qHTS assay to identify small molecule antagonists of the TGF-beta/Smad signaling pathway - cell viability counter screen (AID 1346824). Note: nearly all actives have a fitted effect of over 50% in size. In a few lines: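 SBE-bla HEK 293T cells were plated overnight at 37 C, then given compounds in DMSO plus TGF-beta1 (added as 0.25 ng/mL solution) for 5 hr. After the bla read, CellTiter-Glo was added to the same wells and luminescence read after 30 min at room temperature.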

For test [18], the target named is Nuclear receptor subfamily 1 group I member 2 (Homo sapiens) (UniProt O75469). Nature of the test: CYP3A4 induction through human pregnane X receptor (PXR) by small molecules, qHTS assay (AID 1346984). Note: nearly all actives have a fitted effect of over 40% in size. In a few lines:
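Cells (DPX-2; HepG2 with PXR element plus CYP3A4-promoter luciferase) settled 5hr, then were treated 24hr at 37C. A 3hr, 3uM-final Luciferin-IPA step preceded luminescence measurement with One-Glo.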

For test [19] the target is unchanged. In words: Human pregnane X receptor (PXR) activation by small molecules, qHTS assay (AID 1346985). Note: nearly all actives have a fitted effect of over 40% in size. Put shortly: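 DPX-2 cells (HepG2 co-transfected with a PXR response element and a CYP3A4-promoter luciferase construct) were seeded at 2,000 per well, rested 5 hr at 37C, then exposed to DMSO-dissolved compounds for 24 hr. Activation was read as luciferase luminescence.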

Progesterone receptor (Homo sapiens), sequence (P06401 whole entry, looked up): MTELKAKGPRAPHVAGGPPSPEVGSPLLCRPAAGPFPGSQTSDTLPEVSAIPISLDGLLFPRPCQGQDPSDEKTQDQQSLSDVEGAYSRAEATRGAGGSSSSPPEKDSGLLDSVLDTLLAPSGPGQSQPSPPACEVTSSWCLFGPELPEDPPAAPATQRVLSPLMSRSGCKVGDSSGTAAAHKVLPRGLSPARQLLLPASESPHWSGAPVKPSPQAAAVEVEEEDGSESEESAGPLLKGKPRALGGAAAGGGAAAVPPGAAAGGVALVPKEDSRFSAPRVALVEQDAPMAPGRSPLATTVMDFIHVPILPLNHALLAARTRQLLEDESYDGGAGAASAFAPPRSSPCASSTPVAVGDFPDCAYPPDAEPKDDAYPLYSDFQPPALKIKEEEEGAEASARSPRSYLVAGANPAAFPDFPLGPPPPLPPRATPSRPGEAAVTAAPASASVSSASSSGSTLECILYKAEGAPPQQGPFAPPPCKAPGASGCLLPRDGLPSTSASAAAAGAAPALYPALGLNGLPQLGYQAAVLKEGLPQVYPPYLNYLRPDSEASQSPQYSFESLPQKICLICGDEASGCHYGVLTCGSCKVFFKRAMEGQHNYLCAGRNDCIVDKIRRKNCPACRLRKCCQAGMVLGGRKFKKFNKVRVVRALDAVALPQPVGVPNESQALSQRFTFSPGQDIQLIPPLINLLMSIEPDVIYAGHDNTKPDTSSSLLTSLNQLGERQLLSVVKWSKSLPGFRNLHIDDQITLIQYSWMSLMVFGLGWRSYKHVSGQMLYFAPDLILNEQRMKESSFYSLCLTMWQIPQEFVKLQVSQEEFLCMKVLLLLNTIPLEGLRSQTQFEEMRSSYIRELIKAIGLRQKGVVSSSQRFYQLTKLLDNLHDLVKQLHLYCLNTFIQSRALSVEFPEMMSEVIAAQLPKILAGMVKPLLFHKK
Cytochrome P450 2C19 (Homo sapiens), sequence (P33261 whole entry, looked up): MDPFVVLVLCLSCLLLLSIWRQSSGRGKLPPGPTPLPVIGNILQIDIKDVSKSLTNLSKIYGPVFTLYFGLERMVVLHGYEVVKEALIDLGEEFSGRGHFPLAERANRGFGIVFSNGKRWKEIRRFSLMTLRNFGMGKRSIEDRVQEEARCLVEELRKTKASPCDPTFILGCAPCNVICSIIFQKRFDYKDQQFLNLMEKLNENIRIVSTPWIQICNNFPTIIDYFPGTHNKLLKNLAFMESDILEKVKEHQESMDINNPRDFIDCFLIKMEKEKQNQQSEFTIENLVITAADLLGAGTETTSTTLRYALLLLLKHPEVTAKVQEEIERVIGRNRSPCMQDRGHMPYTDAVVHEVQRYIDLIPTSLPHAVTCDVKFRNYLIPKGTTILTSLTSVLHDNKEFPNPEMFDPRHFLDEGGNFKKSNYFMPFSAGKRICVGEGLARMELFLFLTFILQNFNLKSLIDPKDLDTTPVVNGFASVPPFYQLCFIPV
Cytochrome P450 2C9 (Homo sapiens), sequence (P11712 whole entry, looked up): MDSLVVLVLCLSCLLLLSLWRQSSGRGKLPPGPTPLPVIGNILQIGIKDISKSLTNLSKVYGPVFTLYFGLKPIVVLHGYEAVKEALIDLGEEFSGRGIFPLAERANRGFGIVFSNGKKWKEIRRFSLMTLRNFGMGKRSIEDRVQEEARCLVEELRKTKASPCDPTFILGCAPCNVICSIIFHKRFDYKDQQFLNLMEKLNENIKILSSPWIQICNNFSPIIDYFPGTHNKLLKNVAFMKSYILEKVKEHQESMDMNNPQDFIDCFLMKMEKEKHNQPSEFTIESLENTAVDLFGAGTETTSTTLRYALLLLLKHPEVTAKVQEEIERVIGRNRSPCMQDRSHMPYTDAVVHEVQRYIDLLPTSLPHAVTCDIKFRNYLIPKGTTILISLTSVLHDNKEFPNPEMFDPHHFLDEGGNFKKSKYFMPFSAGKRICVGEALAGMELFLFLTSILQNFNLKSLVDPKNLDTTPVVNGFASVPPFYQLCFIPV
Cytochrome P450 2D6 (Homo sapiens), sequence (P10635 whole entry, looked up): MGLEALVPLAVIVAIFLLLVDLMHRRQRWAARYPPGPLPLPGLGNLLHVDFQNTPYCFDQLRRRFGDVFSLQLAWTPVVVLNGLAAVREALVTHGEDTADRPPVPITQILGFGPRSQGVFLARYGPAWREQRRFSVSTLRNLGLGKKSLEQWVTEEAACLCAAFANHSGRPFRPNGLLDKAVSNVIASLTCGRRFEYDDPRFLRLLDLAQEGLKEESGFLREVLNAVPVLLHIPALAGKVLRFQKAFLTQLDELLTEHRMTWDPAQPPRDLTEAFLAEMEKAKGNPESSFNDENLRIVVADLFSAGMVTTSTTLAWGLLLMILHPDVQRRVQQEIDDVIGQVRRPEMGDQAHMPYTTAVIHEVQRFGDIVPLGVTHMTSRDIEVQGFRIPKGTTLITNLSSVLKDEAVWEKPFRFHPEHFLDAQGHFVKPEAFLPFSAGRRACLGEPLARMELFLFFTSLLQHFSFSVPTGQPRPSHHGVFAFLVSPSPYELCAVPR
Nuclear receptor subfamily 1 group I member 2 (Homo sapiens), sequence (O75469 whole entry, looked up): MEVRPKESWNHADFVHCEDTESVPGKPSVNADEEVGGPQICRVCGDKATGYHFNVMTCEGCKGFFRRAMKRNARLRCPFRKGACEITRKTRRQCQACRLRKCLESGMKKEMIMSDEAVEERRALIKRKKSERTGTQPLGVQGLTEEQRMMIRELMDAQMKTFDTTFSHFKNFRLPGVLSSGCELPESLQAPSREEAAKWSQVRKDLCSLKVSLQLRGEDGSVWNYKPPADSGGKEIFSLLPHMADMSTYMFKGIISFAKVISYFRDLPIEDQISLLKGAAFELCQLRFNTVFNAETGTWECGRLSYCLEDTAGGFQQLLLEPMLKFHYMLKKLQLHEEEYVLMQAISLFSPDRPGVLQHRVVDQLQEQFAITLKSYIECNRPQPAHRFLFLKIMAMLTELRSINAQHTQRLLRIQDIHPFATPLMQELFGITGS
Thyrotropin-releasing hormone receptor (Homo sapiens), sequence (P34981 whole entry, looked up): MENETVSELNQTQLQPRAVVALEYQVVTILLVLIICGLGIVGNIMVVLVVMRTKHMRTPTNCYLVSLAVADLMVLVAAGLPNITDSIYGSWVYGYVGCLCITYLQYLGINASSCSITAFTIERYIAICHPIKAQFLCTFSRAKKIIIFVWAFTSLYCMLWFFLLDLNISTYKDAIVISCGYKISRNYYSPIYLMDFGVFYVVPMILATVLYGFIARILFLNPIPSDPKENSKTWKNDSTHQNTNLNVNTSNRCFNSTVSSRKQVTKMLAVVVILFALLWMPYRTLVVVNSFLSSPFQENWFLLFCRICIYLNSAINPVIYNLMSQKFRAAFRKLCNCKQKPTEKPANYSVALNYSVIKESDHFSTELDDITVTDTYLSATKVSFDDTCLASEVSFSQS

With `O=C(Oc1ccccc1)c1ccccc1O`, the Potency result in [1], in test [2], in [3], in test [4], in [6] and in [7] was “inactive” in each case. Besides, the Potency entry in test [8], in test [9], in [10], in test [11], in test [12] and in [13] was “inactive” in each case. In addition, the call in [5] was inactive. Also, the Potency in test [14] was 35.6 µM (active) and 24.5 µM (active).

On to `Cc1cccc(O)c1C`, for which the Potency result in [1], in test [2], in test [3], in [4], in [15] and in test [16] was “inactive” in each case. Also, the Potency result in test [7], in test [9], in test [10], in test [12] and in [14] was “inactive” each time. Further, in [5], the compound was classed as inactive. Also, the Potency in test [13] is 70.5 µM (active) and inactive.

`CCn1c2ccccc2c2cc(N)ccc21`: the Potency is 34.4 µM (active) in test [1]; 53.9 µM (active) and inactive and 43.3 µM (active) in [8]; “inactive and 30.6 µM (active)” in [10]; 5.39 µM (active) and 30.6 µM (active) and inactive in test [11]; 703 nM (active) and 3.99 µM (active) and 10 µM (active) in test [12]; 4.43 µM (active) and 31.7 µM (active) and 12.6 µM (active) in [13]. The Potency in test [14] was 12.5 µM (active) and 31.7 µM (active) and 28.3 µM (active). Moreover, the Potency result in test [2], in test [3], in test [4], in [15], in test [16] and in [6] was “inactive” each time. Besides, the Potency entry in test [7] and in [9] was “inactive” each time. The call in test [5] was inactive.

For the compound `O=Cc1ccc(Cl)cc1`, the Potency result in [1], in test [2], in [3], in test [4], in test [15] and in test [16] was “inactive” throughout. The Potency result in test [6], in test [7], in [8], in [9], in test [10] and in [14] was “inactive” throughout. In test [5], the call was inactive.

Regarding `CC(N)=O`, the Potency entry in test [1], in test [2], in [17], in test [4], in test [15] and in [16] was “inactive” in each case. Also, the Potency result in test [6], in test [7], in test [8], in test [9], in test [10] and in test [11] was “inactive” in each case. For the same compound, the Potency result in [12] and in [13] was “inactive” in each case. The compound was classed as inactive in test [5].

Take `CC(C)CCOC(=O)c1ccc(N(C)C)cc1`: the Potency entry in test [1], in [2], in test [3], in test [4], in [15] and in [16] was “inactive” in each case. In addition, the Potency result in [6], in test [7], in [8], in test [9], in test [10] and in [11] was “inactive” in each case. Also, the Potency entry in test [18], in [19] and in [12] was “inactive” each time. The compound was called inactive in test [5]. The Potency in [13] was 4.9 µM (active); in [14] it was 8.71 µM (active).

For the compound `NCCO`, the Potency result in test [1], in [2], in [3], in test [4], in test [6] and in test [7] was “inactive” each time. In addition, the Potency result in [9] and in test [10] was “inactive” each time. The result in test [5] was inactive. For the same compound, the Potency is 27.3 µM (active) in [11]; “inactive and 5.03 µM (active)” in test [12]; “inactive and 11.2 µM (active)” in test [13]; “inactive and 31.7 µM (active)” in test [14].
